# Measurements published in PubChem BioAssay (NCI).
# Compounds without any hit were thinned out: in the full panel of roughly 79,000, 15% have a hit. A number with no mark means an inactive call. Activity calls are given as the source filed them. Cut-off read from the data, not from the text of the source: active = growth inhibition above about 70%; inactive = the rest.
# How the values were obtained:
# [1] = NCI Yeast Anticancer Drug Screen. Data for the rad50 strain (AID 155);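 note: 0% = growth of vehicle-only cultures of the same strain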; settings: S. cerevisiae rad50 strain growth inhibition; at 50.0 µM; active compounds read high
# Method in brief: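 Readout: growth inhibition relative to vehicle-treated cultures. Compound exposure was carried out in a genetically defined yeast strain deficient in DNA damage repair.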
# [2] = NCI Yeast Anticancer Drug Screen. Data for the mec2-1 strain (AID 157); settings: S. cerevisiae mec2-1 strain, at 50.0 µM, active compounds read high
# Method in brief: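 Compounds were applied to mec2-1 yeast cells. Their growth was then compared with that of vehicle-treated cultures to give growth inhibition.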
# [3] = NCI Yeast Anticancer Drug Screen. Data for the sgs1 mgt1 strain (AID 161);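 note: 0% = growth of cultures given vehicle only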; settings: S. cerevisiae sgs1 mgt1 strain, at 50.0 µM, active compounds read high
# Method in brief: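 Yeast cells carrying a defined DNA-repair defect were exposed to test compounds. Growth inhibition was measured relative to vehicle-treated controls.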
# [4] = NCI Yeast Anticancer Drug Screen. Data for the cln2 rad14 strain (AID 165);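 note: 0% = growth equal to vehicle treated cultures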; settings: S. cerevisiae cln2 rad14 strain, at 50.0 µM, active compounds read high
# Method in brief: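 Strain: cln2 rad14 yeast, altered in cell cycle control and DNA damage repair. Read-out: growth inhibition vs vehicle.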
# [5] = NCI Yeast Anticancer Drug Screen. Data for the bub3 strain (AID 167); settings: S. cerevisiae bub3 mutant strain, at 50.0 µM, active compounds read high
# Method in brief: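 Readout: yeast growth inhibition, expressed relative to vehicle-only wells. The test organism is a mutant strain from a panel with lesions in DNA repair or checkpoint genes.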
# [6] = NCI Yeast Anticancer Drug Screen. Data for the mlh1 rad18 strain (AID 175); settings: S. cerevisiae mlh1 rad18 strain growth inhibition; at 50.0 µM; active compounds read high
# Method in brief: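 A repair-deficient yeast strain is exposed to test compound, and growth is scored relative to vehicle-treated controls.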
SMILES,growth inhibition [1],growth inhibition [2] [%],growth inhibition [3],growth inhibition [4] [%],growth inhibition [5] [%],growth inhibition [6]
COc1ccc2[nH]c(=O)c(C(C)=O)c(O)c2c1,3%,6.95,6.15%,1.6,7.15,7.85%
[Cl][Pt+2][Cl].[NH-]CC(O)c1ccc2oc3ccccc3c2c1.[NH-]CC(O)c1ccc2oc3ccccc3c2c1 (stereo not drawn),-23.3%,-11.2,-30.6%,-21.1,7.35,17.6%
Cc1cc(=O)[nH]c(/N=C(\N)Nc2ccc(Br)c(C(F)(F)F)c2)n1,10.1%,2.85,-3.8%,6.55,-1.5,2.9%
O=C1NC(=O)C(CN2C(=O)/C(=C/c3cccc(O)c3)SC2=S)C(=O)N1,-55.2%,-20.8,-29.7%,-20.6,-20.4,-71.8%
COc1ccc(-c2c(C#N)c(-c3ccccc3)n(NS(=O)(=O)c3ccccc3)c(=O)c2C#N)cc1,-0.05%,40.7,30.4%,8.45,32.6,42.1%
CC(C)C(C(=O)O)N(CC1(O)OCC(O)C(O)C1O)N=O (stereo not drawn),-0.2%,-18.4,-2.85%,0.1,-11.1,-12.9%
O=C1Nc2ccccc2Nc2nc3cccccc-3c21,9.85%,-15.2,-2.4%,16.8,-6.6,-13.8%
C/C(=N\NS(=O)(=O)c1ccc(C)cc1)P(=O)(O)O,-6.85%,-13.4,-24.7%,8.1,-16.1,22.6%
CCc1c(Cl)c(Cl)c(Cl)c(Cl)c1Cl,2.95%,2.35,4.15%,-42.5,-2.9,13.8%
CC1CCC(C(C)(C)NO)C(=O)C1 (stereo not drawn),-2.8%,0,-4.8%,-8.1,-2.1,0.7%
CCCC(C)c1ccc(OCc2ccc(C)cc2)cc1 (stereo not drawn),1.6%,-4.25,-18.1%,13.8,-1.05,-4.9%
CCOc1ccccc1C(=O)OCCCc1ccccc1,-1%,9.15,7.1%,-2.25,25.2,15.4%
Clc1ccccc1/C=N/N=C/c1ccccc1Cl,5.65%,-3.95,-9.05%,-21.9,1.7,4.9%
CNc1ccc(OC)cc1,-4.9%,-0.9,-13.4%,-1,7.35,3.25%
COc1ccc(C2=Nc3cccc4c3N(CCC4)C2c2ccc(OC)cc2)cc1 (stereo not drawn),0.45%,2.45,3%,7.6,-2.95,4.8%
O=C1c2ccccc2C(=O)N1OCCCCON1C(=O)c2ccccc2C1=O,10.8%,-0.2,-19.9%,15.1,1,-2.4%
COC1=CCC=C(C(C)(C)C)C1,-45.8%,-22.6,-10.5%,-32.1,-12.2,21.7%
O=C(O)c1ccccc1SC(Sc1ccccc1C(=O)O)c1ccc2c(c1)OCO2,11.3%,-11.9,2.85%,-11.6,33.6,28%
O=C1c2ccccc2C(=CC=C2c3ccccc3Sc3ccccc32)c2ccccc21,11.9%,25.9,-35%,9.55,24.2,-5.75%

SMILES,growth inhibition [1],growth inhibition [2] [%],growth inhibition [3],growth inhibition [4] [%],growth inhibition [5] [%],growth inhibition [6]
CC(C1CCCC1=O)C1CCCC1=O (stereo not drawn),-1.1%,-17.8,-5.05%,5.35,-11.9,-10.4%
Cc1ccnn1CCc1ccc(Cl)cc1Cl,18.1%,15.3,34.1%,11.4,29.5,-4.55%
COc1ccc(C(O)C(NCc2ccccc2)c2ccccc2)cc1 (stereo not drawn),7.75%,-7.3,13.2%,11.8,2.55,23.9%
CC1(C)C2CCC1(C)C(NC(N)=O)C2 (stereo not drawn),-10%,6.45,-8.95%,-6.6,2.3,10.5%
C=C(C)C1Cc2c(cc(OC)c3c(=O)c4cccc(O)c4oc23)O1 (stereo not drawn),43.1%,15.4,-1.95%,25.4,-20.2,-21.4%
CCSc1ccc(C)cc1,28.6%,-3.15,-20.8%,26.5,-8.1,12.6%
O=C(O)CC1C(=O)OC2C3COC(=O)c4cc(O)c(O)c(O)c4-c4c(cc(O)c(O)c4O)C(=O)OC2C(OC(=O)c2cc(O)c(O)c4c2C1C(O)C(=O)O4)C(OC(=O)c1cc(O)c(O)c(O)c1)O3 (stereo not drawn),24.4%,2.8,22.4%,5.15,35.5,-6.15%
Nc1ccn(C2CC(F)C(CO)O2)c(=O)n1 (stereo not drawn),19.6%,11.2,17.2%,1.5,7,-1.8%
C[n+]1nc([O-])oc1-c1ccccc1,4.5%,3.05,11.4%,-3.65,-4.6,6.3%
[CH3][Ge]([Cl])([c]1ccccc1)[c]1cccc2ccccc12 (stereo not drawn),25.2%,12.4,10.8%,10.2,-0.15,7.5%
O=[N+]([O-])c1ccc(Sc2c3ccccc3nc3ccccc23)cn1,21.1%,27.4,-12.5%,7.65,-14.8,-18.4%
CCOC/C(=N\NC(N)=O)c1ccccc1,-16.8%,-22.2,-22.9%,-1.85,9.3,-20.3%
CC(C)C1OCC=CCO1,7.65%,-6.7,-13.2%,-9.85,13.7,-3%
COc1ccc(C(=O)c2cc3c(ccc4ccccc43)oc2=O)cc1,-3.7%,0.6,7.2%,2.85,23.9,-7.45%
CC(=O)Nc1ccc(S(=O)(=O)/C(=C\c2ccc(Cl)o2)c2ccc([N+](=O)[O-])o2)cc1,90.1% (active),56.8,92.9% (active),57.5,61.4,92.7% (active)
CSC(=NCCCCN=C(NS(=O)(=O)c1ccc(Cl)cc1)SC)NS(=O)(=O)c1ccc(Cl)cc1,-18.1%,-27,-16.9%,13.9,-8.8,-11.2%
CCNc1nc(C)nc2c1cnn2C,5%,4.85,-1.85%,-13.2,17.8,-1%
Fc1ccc(C(Nc2nncs2)Nc2nncs2)c(F)c1,-0.8%,-13.8,12.6%,-44.1,-35.8,9.7%
CC(C)SC(CC(O)C(O)COC(=O)c1ccccc1)SC(C)C (stereo not drawn),-8.05%,-0.15,6.15%,-8.35,-4.7,17.8%
